# Screens from PubChem BioAssay.
# PREPL inh = inhibits the human prolyl oligopeptidase-like enzyme; 0.68% of 320,000 active; Q4J6C6; inhibition, % at 5.96 µM; recombinant PREPL, fluorescence polarization activity-based probe; in the data active = inhibition above about 43%;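 also: 0% = enzyme with DMSO and 100% = wells lacking enzyme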
# MEKK2 mut-MEK5 = signal of MEK5 binding to mutant human MEKK2 PB1 domain; bead flow cytometry, Alexa488-MEK5 binding to MEKK2 mutant; percent response, % at 10 µM; 0.35% of 290,000 active; in the data active = percent response above about 24%, passing the limit was not always enough
# MEKK2 WT-MEK5 = raises or lowers MEK5 binding to wildtype human MEKK2 PB1 domain; Q9Y2U5; bead flow cytometry, Alexa488-MEK5 binding to MEKK2 WT; actives lie on both sides; binding response (% of control), % at 10 µM; 1.1% of 290,000 active; AID 1531; in the data active = binding response below about 67% or above about 130%; inconclusive = no clear call, values can overlap the other calls; inactive = in between
# UBC13 inh = inhibitors of human UBC13 polyubiquitin chain formation | TR-FRET | P61088 | 0.47% of 330,000 active | inhibition, % at 20 µM | AID 485273; in the data active = inhibition above about 45%, passing the limit was not always enough; inconclusive = no clear call, values can overlap the other calls
# Target sequence (P61088 whole entry, looked up): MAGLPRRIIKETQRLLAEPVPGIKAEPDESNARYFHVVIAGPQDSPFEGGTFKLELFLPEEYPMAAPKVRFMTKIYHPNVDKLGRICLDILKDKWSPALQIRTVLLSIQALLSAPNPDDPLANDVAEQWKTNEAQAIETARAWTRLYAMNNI
# MEKK3 PB1 HTS = raises or lowers MEK5 binding to the human MEKK3 PB1 domain; binding response (% of control), % at 10 µM; 1.4% of 290,000 active; bead-based flow cytometry, Alexa488-MEK5 binding to MEKK3; actives lie on both sides; 0 = blocked by unlabeled MEK5, 100 = vehicle; AID 1529;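 active = binding response more than 3 SD above or below the average of its plate-row segment, actives on both sides; inconclusive = wells at one plate position flagged as instrument error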;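 also: Alexa488 bead fluorescence after subtracting the streptavidin-only scavenger bead signal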
# ATG4B inhibitor = ATG4B (human) cysteine protease inhibition; Q9Y4P1; ATG4B cleavage of LC3-PLA2, NBD-HPC fluorescence, 1 h; inhibition, % at 8.33 µM; 0.51% of 340,000 active; in the data active = inhibition above about 40%
# Casp3 counter = inhibits human caspase-3 in UBC13 counter-screen; shares compounds with UBC13 inh; Recombinant caspase-3, Caspase-Glo 3/7 luminescence, 60 min; inhibition, % at 20 µM; 4% of 1,400 active;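 active = mean inhibition across replicates above about 26%, limit read from the data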;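 also: plate controls were DMSO with caspase-3 for no effect and DMSO wells lacking enzyme for full effect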
# Target sequence (P42574 whole entry, looked up): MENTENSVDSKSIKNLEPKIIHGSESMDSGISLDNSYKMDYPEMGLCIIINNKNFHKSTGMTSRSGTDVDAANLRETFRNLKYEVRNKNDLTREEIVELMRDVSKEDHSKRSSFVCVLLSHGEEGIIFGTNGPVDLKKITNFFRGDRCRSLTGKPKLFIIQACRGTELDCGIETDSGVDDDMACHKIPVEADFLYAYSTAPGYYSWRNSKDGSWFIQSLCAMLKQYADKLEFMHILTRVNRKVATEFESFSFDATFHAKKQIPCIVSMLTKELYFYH
# UBC13 confirm = confirmation of human UBC13 polyubiquitin inhibitors | shares compounds with UBC13 inh | UBC13 polyubiquitination, TR-FRET, biochemical | inhibition, % at 10 µM | 68% of 1,400 active | AID 488859; in the data active = inhibition above about 45%; inconclusive = no clear call, values can overlap the other calls
# An asterisk follows results filed as active; ? = inconclusive; · = no result given. Compounds with a hit are over-represented: about 3.1% of the library has one in this group of screens.
SMILES,PREPL inh,MEKK2 mut-MEK5,MEKK2 WT-MEK5,UBC13 inh,MEKK3 PB1 HTS,ATG4B inhibitor,Casp3 counter,UBC13 confirm
Cc1cc(S(=O)(=O)N2c3ccc(F)cc3CCC2C)ccc1-n1cnnn1 (stereo not given),-9,-1,97,7,100,-14,·,·
Cc1ccc(NC(=O)CN2C(=O)N/C(=C/c3ccc(C)o3)C2=O)cc1,14,-10,80,-9,79,-2,·,·
CCN1C(Nc2ccccc2)=NC[C@@H]1Cc1ccccc1,5,-1,101,7,100,-2,·,·
NC(=O)NC(CC(=O)NNC(=O)c1ccccn1)c1ccccc1Cl (stereo not given),4,·,·,80*,·,2,8,82*
CC(C)(C)C1CCC(CN2C(Nc3ccccc3)=NC[C@@H]2Cc2ccccc2)CC1 (stereo not given in full),25,·,·,72*,·,2,3,77*
C#CCOCCOCCOCCNc1nc(N2CCOCC2)nc(N2CCN(C(=O)CCCCCCCCCCNC(=O)[C@@H]([C@H](C)CC)n3cc(CCCCCN)nn3)CC2)n1,15,·,·,70*,·,-13,2,64*
O=C(CN1C(=O)c2ccccc2S1(=O)=O)NC(Nc1ccccc1F)C(Cl)(Cl)Cl (stereo not given),1,-1,102,2,106,-10,·,·
Cc1ccc(/C=c2/sc3nnc(-c4ccccc4Cl)n3c2=O)o1,-1,0,94,-5,102,1,·,·
Oc1ccc(Br)cc1-c1cc(-c2ccccc2Cl)[nH]n1,14,-14,88,-8,88,22,·,·
CCOC(=O)c1cc2c(s1)-c1c(C)cccc1OC2,9,1,105,11,105,-17,·,·
CC(C)N1CCc2c(sc(NC(=O)c3cc(-c4cccs4)nc4ccccc34)c2C(N)=O)C1,6,13,121,54*,108,19,-4,49*
O=C(O)c1ccc(NC(=S)Nc2ccc(S(=O)(=O)Nc3ccccn3)cc2)cc1,·,·,·,·,·,2,·,·
COc1cccc(NC(=O)c2cnc(SCC(=O)NCc3ccc4c(c3)OCO4)n(C)c2=O)c1,-18,·,·,56*,·,-10,98*,50*
C#CCOCCOCCOCCNc1nc(N2CCN(C(=O)CCCCCCCCCCNC(=O)[C@H](CO)n3cc(CCCSC)nn3)CC2)nc(N2CCN(C(=O)CCCCCCCCCCNC(=O)[C@H](CCCN=C(N)N)n3cc(C[C@@H](C)CC)nn3)CC2)n1,21,·,·,122*,·,72*,2,121*
CCN1C(=O)[C@@H]2[C@@H](c3ccc(-c4ccc(C(C)=O)cc4)cc3)N3CCCC[C@@]3(C(=O)OC)[C@@H]2C1=O,5,·,·,-4,·,4,·,·
Cc1nn2c(nc(N3CCOCC3)c3ccccc32)c1C=C(C#N)C#N,0,-1,99,47*,103,-5,-4,46*
Cc1cccc(NC(=O)C2CCN(S(C)(=O)=O)CC2)c1C,0,1,101,0,104,2,·,·
C#CCOCCOCCOCCNc1nc(N2CCN(C(=O)[C@H]([C@@H](C)O)n3cc(CCCCN)nn3)CC2)nc(N2CCN(C(=O)[C@H](CCCCN)n3cc(CCC(=O)O)nn3)CC2)n1,5,·,·,1,·,-2,·,·
COC(=O)C1=C(C)N(Cc2ccccc2)C(=NCCc2ccccn2)N[C@H]1c1cccc(C(F)(F)F)c1,17,·,·,52*,·,2,2,58*
COc1ccc(C(=O)OCC(=O)NC2CCCCCC2)cc1OC,6,·,·,66*,·,1,1,5
CCOC(=O)Cn1c(=O)oc2ccc(C)cc21,3,-1,99,-16,95,0,·,·
O=C(COC(=O)c1cc(Br)ccc1O)Nc1cccnc1Cl,-9,·,·,47*,·,3,0,?
COc1cc(/C=N/NC(=O)c2nnn(-c3nonc3N)c2C(C)C)ccc1OCc1ccc(F)cc1,40,0,103,-10,101,17,·,·
O=c1c2cc(N3CCOCC3)ccc2[nH]c(=S)n1Cc1ccccc1Cl,-5,-2,101,45*,102,1,-4,?
Cc1c(C(O)CN2CCN(Cc3ccc4c(c3)OCO4)CC2)c2ccccc2n1C (stereo not given),37,6,108,5,103,-11,·,·
